In PubChem BioAssay (NCATS) one finds outcome, Potency and max response data, which are given here for 46 compounds.

Each structure is given as a SMILES string. Several values for one entry are separate records, joined by “and”; a condition that tells them apart may be missing. Equal entries are not always repeated. A number with no mark means an inactive call. Results filed as inconclusive are left out. Activity calls are given as the source filed them. Unless noted, calls follow the shape of the dose curve; as a rule, active = well fitted curve in the direction sought with a large enough effect; inconclusive = small, poorly fitted or top-dose-only effect, or another doubt; inactive = no such curve, though single readings can be large; an effect the other way counts as inactive or inconclusive.

A short description of assay [1]: qHTS for compounds that reverse cellular toxicity of Amyloid beta (A-beta) peptide in yeast: LOPAC Validation Assay (AID 720559).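 Also: plate controls were DMSO for no effect and equimolar ferric chloride plus clioquinol rescue for full effect.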 In a few lines: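 Yeast cells expressing toxic A-beta were combined with pinned compounds in growth medium and incubated 48 hr at 30 C. Growth was read as absorbance at 600 nm and normalized to DMSO and to an equimolar FeCl3/clioquinol positive control.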
For orientation: In qHTS, concentration-response curves come from the screen itself.

The nature of assay [2]: qHTS for Activators of Parkin Expression: LOPAC Validation Assay (NLuc Reporter) (AID 720572;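 also: 0% = DMSO and 100% = positive control compound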). In short, it runs like this: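 Cells harboring the Parkin-promoter coincidence reporter were treated for 24 h at seven concentrations. NLuc output was measured sequentially after the FLuc channel and scaled between DMSO and positive control values.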
Assay [3] can be described thus: qHTS for Activators of Parkin Expression: LOPAC Validation Assay (FLuc Reporter) (AID 720573;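 also: 0% = DMSO and 100% = positive control compounds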). In a few lines:
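Neuronal cell line stably carrying FLuc/NLuc coincidence reporter under Parkin promoter; cells plated 24 h, then compounds added in 7-point dose response for 24 h at 37 C. FLuc luminescence read; normalized to DMSO and positive control (100%).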

For assay [4], the target named is T1, Hexokinase-4 (Homo sapiens) + Glucokinase regulatory protein (Homo sapiens) (UniProt P35557+Q14397). The assay is described as follows: qHTS assay for inhibitors of recombinant human GCK-GKRP interaction: Diaphorase-coupled assay (AID 743205). In short, it runs like this:
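GST-GCK (10 nM) with FLAG-GKRP (10 nM), 5 mM glucose and 0.4 mM ATP in pH 7.6 Hepes; compounds preincubated 20 min with substrate. G6PDH/diaphorase coupling converts resazurin to resorufin, read kinetically (ex 525/em 590 nm) for 30 min.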

For assay [5], the target named is T1, Hexokinase-4 (Homo sapiens) + Glucokinase regulatory protein (Homo sapiens). The assay is described as follows: qHTS assay for inhibitors of recombinant human GCK-GKRP interaction: HTRF assay (AID 743207).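 Also: 0% = DMSO with GCK present and -100% = DMSO wells lacking GCK.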 In a few lines:
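GST-GCK and FLAG-GKRP (5 nM each) were combined with 2 uM S6P in pH 7.1 Hepes/MgCl2/KCl/DTT buffer, then compound and anti-FLAG XL665/anti-GST K antibodies were added. After 60 min at room temperature, HTRF 665/615 nm emission was read.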

The target is the same in assay [6]. The assay can be described thus: qHTS assay for inhibitors of recombinant human GCK-GKRP interaction: ADP-Glo assay (AID 743206).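 Also: plate controls were DMSO plus enzyme for no effect and no enzyme for full effect.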 In short, it runs like this: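 Pin-transferred compounds meet a 15 nM GST-GCK/15 nM FLAG-GKRP/2 uM S6P mix (dispense concentrations). ATP is then added to 0.4 mM final with 5 mM glucose, and the reaction runs 60 min at room temperature. ADP is quantified luminescently.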

Assay [7] is described as follows: qHTS assay for small molecule agonists of the antioxidant response element (ARE) signaling pathway measured by Nrf2-dependant transcriptional activity (AID 720636; active = well fitted curve in the direction sought with a large enough effect in the repeat runs; an effect the other way counts as inactive or inconclusive; also: potency is read from the fitted curve at half-maximal effect). In short, it runs like this: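 ARE-luc HepG2 cells carrying an Nrf2-responsive luciferase reporter were plated in medium with 1% dialyzed FBS, left 6 hr at 37 C to attach, then exposed to compound for 16 hr. Luciferase luminescence was read after ONE-Glo addition.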

Assay [8] in a line: qHTS assay for small molecule antagonists of the retinoid-related orphan receptor gamma (ROR-gamma) signaling pathway - cell viability counter screen (AID 720652; active = well fitted curve in the direction sought with a large enough effect in the repeat runs; an effect the other way counts as inactive or inconclusive;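 also: compound exposure lasted 16 hr before ATP read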; also: potency is read from the fitted curve at half-maximal effect). In a few lines: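 CHO RORE-LUC/TET-ROR line, 1,000 cells/well, 37 C 5% CO2 5 hr; cpd or DMSO + doxycycline induction, 16 hr. CellTiter-Glo, 30 min RT, luminescence = ATP content.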
A short description of assay [9]: qHTS assay for small molecule agonists of the antioxidant response element (ARE) signaling pathway measured by Nrf2-dependant transcriptional activity - cell viability counter screen (AID 720653; active = well fitted curve in the direction sought with a large enough effect in the repeat runs; an effect the other way counts as inactive or inconclusive; also: potency is read from the fitted curve at half-maximal effect; as to max response: % is scaled to controls: 0 for no effect and ±100 for the full control effect). Particulars: ARE-bla HepG2 viability, CellTiter-Glo ATP luminescence, 16 h; max response: stronger effect = lower value. In short, it runs like this: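 ARE-bla HepG2 cells (2,000/well) rested 5 hrs at 37C/5% CO2, then exposed to compounds in DMSO for 16 hrs. Viability was read in the same wells as intracellular ATP by luminescence, 30 min at room temperature after reagent addition.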

T1 sequence (P35557 whole entry, looked up): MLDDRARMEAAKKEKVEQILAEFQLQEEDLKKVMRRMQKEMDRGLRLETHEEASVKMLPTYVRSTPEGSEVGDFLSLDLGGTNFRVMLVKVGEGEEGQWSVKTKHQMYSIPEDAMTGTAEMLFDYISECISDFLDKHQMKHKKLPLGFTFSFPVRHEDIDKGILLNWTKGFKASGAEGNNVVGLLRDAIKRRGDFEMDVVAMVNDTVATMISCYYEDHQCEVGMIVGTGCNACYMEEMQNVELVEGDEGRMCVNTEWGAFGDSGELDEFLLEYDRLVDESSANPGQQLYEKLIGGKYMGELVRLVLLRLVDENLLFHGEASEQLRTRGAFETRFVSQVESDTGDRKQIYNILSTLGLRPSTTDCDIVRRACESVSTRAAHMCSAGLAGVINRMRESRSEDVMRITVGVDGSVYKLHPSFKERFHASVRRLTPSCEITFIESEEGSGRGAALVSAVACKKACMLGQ
T1 sequence (Q14397 whole entry, looked up): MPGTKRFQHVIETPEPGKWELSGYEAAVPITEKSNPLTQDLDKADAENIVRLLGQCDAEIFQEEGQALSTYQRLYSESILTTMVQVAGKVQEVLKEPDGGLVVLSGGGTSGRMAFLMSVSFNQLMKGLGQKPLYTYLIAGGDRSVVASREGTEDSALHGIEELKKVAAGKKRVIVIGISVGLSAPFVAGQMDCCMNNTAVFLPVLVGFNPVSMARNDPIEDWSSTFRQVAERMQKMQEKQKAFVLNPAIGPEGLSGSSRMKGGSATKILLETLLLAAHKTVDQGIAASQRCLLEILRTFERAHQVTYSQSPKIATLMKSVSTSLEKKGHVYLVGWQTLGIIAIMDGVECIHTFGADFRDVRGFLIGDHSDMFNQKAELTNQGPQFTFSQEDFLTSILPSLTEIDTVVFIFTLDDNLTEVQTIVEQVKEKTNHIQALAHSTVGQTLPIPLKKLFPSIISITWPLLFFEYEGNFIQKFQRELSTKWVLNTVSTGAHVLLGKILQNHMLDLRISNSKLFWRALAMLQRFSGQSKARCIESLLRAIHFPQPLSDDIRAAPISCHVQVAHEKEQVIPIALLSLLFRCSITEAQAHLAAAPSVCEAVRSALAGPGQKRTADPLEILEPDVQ

On to `CC1=NN=C(c2ccc(N)cc2)c2cc3c(cc2C1)OCO3`, for which the compound was classed as inactive in assay [1], in assay [2], in assay [3], in [4] and in assay [5].
In the case of `c1ccc2sc(C3(N4CCCCC4)CCCCC3)cc2c1`, the result in [1], in assay [2], in assay [3], in assay [4] and in assay [5] was inactive.
On to `C[C@@H]1O[C@H](C[N+](C)(C)C)C[C@H]1O`, for which the compound was classed as inactive in assay [1], in assay [2], in [3], in [4] and in assay [5].
For `NCc1cc(=O)[nH]o1`, the compound was classed as inactive in assay [1], in [3], in assay [4], in [6] and in [5].
Take `COC(=O)[C@@H](N)CCCN=C(N)N[N+](=O)[O-]`: the compound was classed as inactive in assay [1], in assay [3], in [4] and in [5].
In the case of `[Cl][In]([Cl])[Cl]`, the Potency in assay [7] is 42.2 µM (active).
`COc1ccc(C(c2ccc(OC)cc2)C(Cl)(Cl)Cl)cc1`: the Potency entry in [7] was “inactive”. In assay [8], the Potency is 66.8 µM (active) and 42.2 µM (active). In assay [9], the max response was 5.23% and -7.02% and -11.5%.
As to `O=[N+]([O-])c1cc([N+](=O)[O-])c2ccccc2c1`, in [7], the Potency was 42.2 µM (active). For the same compound, in assay [8], the Potency result is “inactive”. Further, the max response in assay [9] was -11.7%.
Turning to `NC(CP(=O)(O)O)C(=O)O` (stereo not given), the call in assay [1], in assay [3], in assay [4] and in assay [5] was inactive.
In the case of `O=C(O)[C@@H]1CCN1`, the compound was called inactive in [1], in assay [3], in assay [4] and in [5].
As for `CN(C)NC(=O)CCC(=O)O`, the Potency result in assay [7] and in assay [8] was “inactive” each time. For the same compound, the max response in assay [9] was -0.912% and -0.667%.
Turning to `CCCN1CCC[C@H](c2cccc(O)c2)C1`, the compound was classed as inactive in assay [1], in assay [3], in [4] and in assay [5].
As to `c1cc2ccc3cccc4ccc(c1)c2c34`, the Potency entry in assay [7] and in assay [8] was “inactive” in each case. For the same compound, the max response in assay [9] is -6.01% and -15.3%.
In the case of `Nc1ccc([N+](=O)[O-])cc1`, the Potency entry in assay [7] and in [8] was “inactive” in each case. In addition, the max response in [9] was -0.336%.
Regarding `CS(=N)(=O)CC[C@H](N)C(=O)O` (stereo not given in full), the result in assay [1], in assay [3], in assay [4] and in assay [5] was inactive.
Regarding `C[C@]12CCC3C(CC[C@H]4C[C@H](O)CC[C@]34C)C1CC[C@@H]2C(=O)CO` (stereo not given in full), the compound was called inactive in [1], in assay [3], in assay [4] and in assay [5].
`CCCCOC(=O)c1ccccc1C(=O)OCc1ccccc1`: the Potency entry in [7] and in assay [8] was “inactive” in each case. Further, in assay [9], the max response was -1.29% and -2.62%.
In the case of `S=C(NC1CCCCC1)N1CCC(c2cnc[nH]2)CC1`, the result in [1], in assay [3], in [4] and in [5] was inactive.
As to `CC(=O)[C@H]1CCC2C3CC[C@H]4C[C@H](O)CC[C@]4(C)C3CC[C@@]21C` (stereo not given in full), the outcome in assay [1], in assay [3], in assay [4] and in [5] was inactive.
For the compound `CC(Cc1ccc(O)cc1)NCC(O)c1cc(O)cc(O)c1` (stereo not given), the compound was called inactive in assay [1], in assay [3], in [4] and in [5].
As for `CC(C)(O)C(=O)Nc1ccc([N+](=O)[O-])c(C(F)(F)F)c1`, the Potency result in assay [7] and in assay [8] was “inactive” each time. For the same compound, the max response in assay [9] was -5.91%.
Consider `CNCCc1c[nH]c2ccc(O)cc12`, for which the call in assay [1], in assay [3], in assay [4] and in assay [5] was inactive.
With `NC1CCc2cc(O)c(O)cc2C1` (stereo not given), the compound was classed as inactive in [1], in assay [3], in [4] and in assay [5].
With `O=C(O)Cc1cnc[nH]1`, the outcome in assay [1], in assay [3], in assay [4] and in [5] was inactive.
For `OCCCBr`, the Potency result in assay [7] and in assay [8] was “inactive” in each case. Further, in assay [9], the max response is 4.92%.
Regarding `C=CC(=O)NCNC(=O)C=C`, the Potency entry in assay [7] and in assay [8] was “inactive” each time. In addition, the max response in assay [9] was 1.98% and -12.5%.
Take `CO/C=C(/C(=O)OC)c1ccccc1Oc1cc(Oc2ccccc2C#N)ncn1`: the Potency entry in assay [7] is “inactive”.
`CCCN(CCC)c1c([N+](=O)[O-])cc(S(N)(=O)=O)cc1[N+](=O)[O-]`: the Potency result in assay [7] is “inactive”.
For `CCOCCOC(C)=O`, the Potency result in [7] and in [8] was “inactive” in each case. For the same compound, the max response in assay [9] was 4.03%.
As for `C1CCC(NC2CCCCC2)CC1`, the Potency result in assay [7] and in assay [8] was “inactive” in each case. In addition, the max response in [9] was 1.26% and -8.57% and 6.08%.
With `Cc1nccc2c1[nH]c1ccccc12`, the compound was classed as inactive in assay [1], in assay [3], in assay [4] and in assay [5].
Turning to `CC(=O)[O][Hg][c]1ccccc1`, the Potency result in assay [7] is “inactive”. Besides, the Potency was 1.33 µM (active) in [8]; 35.5 µM (active) and 14.1 µM (active) in assay [9].
For `NC(=NCCC[C@H](N)C(=O)O)N[N+](=O)[O-]`, the result in assay [1], in assay [3], in assay [4] and in [5] was inactive.
As to `O=C(O)COc1ccccc1`, the Potency entry in [7] and in assay [8] was “inactive” in each case. Also, in assay [9], the max response was -7.55%.
As for `C[N+]1(C)C2CCC1CC(OC(=O)C(CO)c1ccccc1)C2` (stereo not given), the outcome in assay [1], in assay [3], in [4] and in assay [5] was inactive.
In the case of `C=CCN1CC[C@]23CCCCC2[C@H]1Cc1ccc(O)cc13` (stereo not given in full), the compound was called inactive in assay [1], in [3], in [4] and in assay [5].
As to `c1ccc2occc2c1`, the Potency entry in assay [7] was “inactive”.
As to `NCCc1c[nH]c2ccc(O)cc12`, the call in assay [1], in assay [3], in assay [4] and in assay [5] was inactive.
`NC(N)=NOCCC(N)C(=O)O` (stereo not given): the compound was classed as inactive in assay [1], in [3], in assay [4] and in [5].
On to `CCOP(=O)(NC(C)C)Oc1ccc(SC)c(C)c1` (stereo not given), for which the Potency result in assay [7] and in assay [8] was “inactive” each time. For the same compound, the max response in [9] is -14.8% and -8.95%.
As for `COC(C)(C)CCCC(C)C/C=C/C(C)=C/C(=O)OC(C)C` (stereo not given), in assay [9], the max response is -7.11% and 1.67%.
As for `O=C(O)C(Cl)Cl`, in assay [7], the Potency entry is “inactive”. Besides, the max response in [9] was -10.5% and 2.18%.
With `CCO/N=C(\CC)C1=C(O)CC(c2c(C)cc(C)cc2C)CC1=O` (stereo not given), in [7], the Potency entry is “inactive”. Also, the max response in [9] was 1.75%.
Turning to `O=C(O)CCCOc1ccc(Cl)cc1Cl`, in [7], the Potency result was “inactive”. In assay [9], the max response is -1.4%.
Turning to `O=S(=O)(O)C(F)(F)C(F)(F)C(F)(F)C(F)(F)F`, in [7], the Potency entry was “inactive”. For the same compound, the max response in [9] was -3.1% and 4.61%.
For `CN(C)[C@@H]1C(=O)C(C(N)=O)=C(O)[C@@]2(O)C(=O)C3=C(O)c4c(O)cccc4[C@@](C)(O)[C@H]3[C@H](O)[C@@H]12`, the Potency result in [7] and in assay [8] was “inactive” in each case. The max response in assay [9] was -0.377% and -4.28% and 10.9%.
